Experimental data as given in PubChem BioAssay (Tox21).
Results filed as inconclusive are left out. Entries that show only a call come without a potency. Values without a mark were called inactive. The source made the active and inactive calls. Unless noted, the call rests on the fitted dose curve; in most records, active means well fitted curve in the direction sought with a large enough effect in the repeat runs; inconclusive means weak or mixed curves; inactive means no such curve, though single readings can be large; an effect the other way counts as inactive or inconclusive.

How the values were obtained:
[1] = biological target: Aryl hydrocarbon receptor (Homo sapiens) (UniProt P35869); test: qHTS assay to identify small molecule that activate the aryl hydrocarbon receptor (AhR) signaling pathway (AID 743085); further: nearly all actives have a fitted effect of over 15% in size; further: potency means the concentration at half of the fitted maximal effect;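 on activation: HG2L7.5c1 human HepG2 liver cells with stably integrated DRE-driven firefly reporter; series mostly up to about 70 µM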
Summary of the method: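 AhR agonist activity is inferred from enhanced light output of a DRE-controlled firefly luciferase reporter in HepG2 cells, measured with ONE-Glo following 24 h treatment at 37C.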

[2] = qHTS assay to identify small molecule that activate the aryl hydrocarbon receptor (AhR) signaling pathway - cell viability counter screen (AID 743086);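 further: HepG2 liver cells carrying the AhR DRE luciferase reporter; series mostly up to about 70 µM; nearly all actives have a fitted effect of over 45% in size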
Summary of the method: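 Cytotoxicity counter screen: CellTiter-Fluor signal (30 min, 37 C) in 4000 HepG2 cells/well carrying the DRE-luciferase reporter, following 24 h compound exposure at 37 C.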

[3] = biological target: Peroxisome proliferator-activated receptor gamma (Homo sapiens) (UniProt P37231); test: qHTS assay to identify small molecule agonists of the peroxisome proliferator-activated receptor gamma (PPARg) signaling pathway (AID 743094; active means well fitted activation curve with a large enough effect in the signal ratio in the repeat runs, not every such curve was filed as active; the % refers to the signal ratio)
Summary of the method: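 Agonist activity was taken from a beta-lactamase reporter (FRET substrate, 1 h at room temperature) in HEK293H cells carrying a PPARg UAS-bla construct. Compounds in DMSO were incubated 17 h at 37C after a 5 h cell pre-incubation.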

[4] = qHTS assay for small molecule agonists of the antioxidant response element (ARE) signaling pathway (AID 743202; active means well fitted activation curve with a large enough effect in the signal ratio in the repeat runs, not every such curve was filed as active; the % refers to the signal ratio; further: potency means the concentration at half of the fitted maximal effect)
Summary of the method: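 After 16 hours of compound treatment at 37 C, HepG2 cells with a stably integrated ARE-driven beta-lactamase reporter were loaded 2 hours at room temperature with LiveBLAzer B/G FRET substrate and fluorescence intensity measured.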

[5] = qHTS assay for small molecule agonists of the antioxidant response element (ARE) signaling pathway - cell viability counter screen (AID 743203; calls by dose curve; further: nearly all actives have a fitted effect of over 55% in size)
Summary of the method: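 Viability counter screen: CellTiter-Glo luminescence, read after 30 min at room temperature, in ARE-bla HepG2 wells. Compound exposure lasted 16 h at 37C/5% CO2, following a 5 h pre-incubation of the cells after plating.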

[6] = qHTS assay for small molecule activators of the heat shock response signaling pathway - cell viability counter screen (AID 743209); further: nearly all actives have a fitted effect of over 50% in size
Summary of the method: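 Cytotoxicity counter screen run in the same wells as the heat-shock bla reporter assay: HeLa HSE-bla cells, 5 h compound exposure at 37 C, viability read by CellTiter-Glo luminescence.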

[7] = qHTS assay for small molecule activators of the heat shock response signaling pathway (AID 743210; active means well fitted activation curve with a large enough effect in the signal ratio in the repeat runs, with a control signal flat, not every such curve was filed as active; the % refers to the signal ratio; further: series mostly up to about 63 µM)
Summary of the method: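 Compound exposure lasted 5 h at 37 C in HeLa cells carrying a heat-shock-element-driven beta-lactamase reporter. Read-out: fluorescence intensity after 2.5 h room-temperature loading with LiveBLAzer B/G FRET substrate.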

[8] = qHTS assay to identify small molecule agonists of the peroxisome proliferator-activated receptor delta (PPARd) signaling pathway - cell viability counter screen (AID 743211); further: nearly all actives have a fitted effect of over 55% in size
Summary of the method: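 qHTS cell viability: PPARd-bla HEK293H; 17 h cpd, 37C; CellTiter-Glo, luminescence at 30 min RT.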

[9] = biological target: Peroxisome proliferator-activated receptor delta (Homo sapiens) (UniProt Q03181); test: qHTS assay to identify small molecule agonists of the peroxisome proliferator-activated receptor delta (PPARd) signaling pathway (AID 743212; calls by dose curve;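 further: HEK293H cells with PPARd UAS beta-lactamase reporter GeneBLAzer system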)
Summary of the method: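 Beta-lactamase reporter readout: a ratiometric FRET signal from the LiveBLAzer substrate after 2 h at room temperature. Compound exposure at 37 °C in PPARδ-bla HEK293H cells driven by an upstream activator sequence.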

[10] = qHTS assay to identify small molecule antagonists of the peroxisome proliferator-activated receptor delta (PPARd) signaling pathway - cell viability counter screen (AID 743213); further: nearly all actives have a fitted effect of over 50% in size
Summary of the method: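 Viability counter-screen, qHTS format: PPARd-bla HEK293H, L165041 300 nM final, 17 h compound exposure at 37 C, CellTiter-Glo luminescence after 30 min RT.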

[11] = biological target: Peroxisome proliferator-activated receptor delta (Homo sapiens) (UniProt Q03181); test: qHTS assay to identify small molecule antagonists of the peroxisome proliferator-activated receptor delta (PPARd) signaling pathway (AID 743215; active means well fitted inhibition curve with a large enough effect in the signal ratio in the repeat runs, not every such curve was filed as active; the % refers to the signal ratio;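 further: cells stimulated with agonist L165041 at 300 nM final during compound exposure; series mostly up to about 62 µM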)
Summary of the method: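 Agonist L165041 (300 nM final) added with compound to PPARd-bla HEK293H UAS-bla reporter cells; 17 h incubation at 37 C. Read-out: LiveBLAzer FRET substrate, 2 h at room temperature, fluorescence intensity.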

[12] = biological target: Bile acid receptor (Homo sapiens) (UniProt Q96RI1); test: qHTS assay to identify small molecule antagonists of the farnesoid-X-receptor (FXR) signaling pathway (AID 743217; active means well fitted inhibition curve with a large enough effect in the signal ratio in the repeat runs, not every such curve was filed as active; the % refers to the signal ratio)
Summary of the method: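 Antagonist mode: chenodeoxycholic acid at 50 uM final stimulates a UAS-driven beta-lactamase reporter in HEK 293T FXR-bla cells during 16 h, 37C compound exposure. Read-out is FRET substrate fluorescence after 2 h at room temperature.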

[13] = biological target: Bile acid receptor (Homo sapiens) (UniProt Q96RI1); test: qHTS assay to identify small molecule agonists of the farnesoid-X-receptor (FXR) signaling pathway (AID 743220; active means well fitted activation curve with a large enough effect in the signal ratio in the repeat runs, not every such curve was filed as active; the % refers to the signal ratio)
Summary of the method: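 FXR-UAS-bla HEK 293T cells carrying a UAS-driven beta-lactamase reporter were plated for 5 h at 37C/5% CO2, then exposed to DMSO-dissolved Tox21 10K compounds for 16 h at 37C. A LiveBLAzer B/G FRET substrate was loaded for 2 h at room temperature before fluorescence reading.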

[14] = qHTS assay to identify small molecule antagonists of the farnesoid-X-receptor (FXR) signaling pathway - cell viability counter screen (AID 743221; active means well fitted cell-killing curve with a large enough effect in the repeat runs, not every such curve was filed as active; further: nearly all actives have a fitted effect of over 50% in size)
Summary of the method: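 After a 5 h settling period, FXR-bla HEK 293T cells receive compound and chenodeoxycholic acid (50 uM final) and incubate 16 h at 37 C; CellTiter-Glo luminescence, read after 30 min at room temperature, reports cell viability.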

[15] = biological target: Vitamin D3 receptor (Homo sapiens) (UniProt P11473); test: qHTS assay to identify small molecule agonists of the vitamin D receptor (VDR) signaling pathway (AID 743222; calls by dose curve)
Summary of the method: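 Agonist mode, beta-lactamase reporter: fluorescence from LiveBLAzer B/G FRET substrate (2 h, room temperature) read after 16 h compound treatment at 37 C of VDR-bla cells, which were pre-incubated 4 h after seeding.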

[16] = biological target: Vitamin D3 receptor (Homo sapiens) (UniProt P11473); test: qHTS assay to identify small molecule antagonists of the vitamin D receptor (VDR) signaling pathway (AID 743223; active means well fitted inhibition curve with a large enough effect in the signal ratio in the repeat runs, not every such curve was filed as active; the % refers to the signal ratio)
Summary of the method: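 Reporter line VDR-bla; stimulus 1alpha,25-(OH)2 vitamin D3, 3 nM final; compound co-addition, 16 h 37C/5% CO2; LiveBLAzer B/G substrate 2 h RT; fluorescence intensity.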

[17] = qHTS assay to identify small molecule agonists of the vitamin D receptor (VDR) signaling pathway - cell viability counter screen (AID 743224); further: series mostly up to about 63 µM; nearly all actives have a fitted effect of over 50% in size
Summary of the method: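 Counter screen run in the same wells as the VDR-bla reporter assay: CellTiter-Glo luminescence, 30 min at room temperature, after 16 h compound treatment at 37C of cells pre-plated for 4 h.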

[18] = qHTS assay to identify small molecule antagonists of the peroxisome proliferator-activated receptor gamma (PPARg) signaling pathway - cell viability counter screen (AID 743194); further: nearly all actives have a fitted effect of over 55% in size
Summary of the method: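 Viability was measured as CellTiter-Glo luminescence in GeneBLAzer PPARg UAS-bla HEK293H cells. These cells had been exposed 17 h at 37 C to compounds together with rosiglitazone at 50 nM final, with the beta-lactamase readout taken in the same wells.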

[19] = qHTS assay to identify small molecule agonists of the farnesoid-X-receptor (FXR) signaling pathway - cell viability counter screen (AID 743218); further: nearly all actives have a fitted effect of over 45% in size
Summary of the method: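 Viability counter screen in the same wells: CellTiter-Glo luminescence, 30 min room-temperature incubation, measured after the beta-lactamase read. Cells were GeneBLAzer FXR-UAS-bla HEK 293T, compound-treated 16 h at 37C.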

Chain of Aryl hydrocarbon receptor (Homo sapiens) (P35869 whole entry, looked up): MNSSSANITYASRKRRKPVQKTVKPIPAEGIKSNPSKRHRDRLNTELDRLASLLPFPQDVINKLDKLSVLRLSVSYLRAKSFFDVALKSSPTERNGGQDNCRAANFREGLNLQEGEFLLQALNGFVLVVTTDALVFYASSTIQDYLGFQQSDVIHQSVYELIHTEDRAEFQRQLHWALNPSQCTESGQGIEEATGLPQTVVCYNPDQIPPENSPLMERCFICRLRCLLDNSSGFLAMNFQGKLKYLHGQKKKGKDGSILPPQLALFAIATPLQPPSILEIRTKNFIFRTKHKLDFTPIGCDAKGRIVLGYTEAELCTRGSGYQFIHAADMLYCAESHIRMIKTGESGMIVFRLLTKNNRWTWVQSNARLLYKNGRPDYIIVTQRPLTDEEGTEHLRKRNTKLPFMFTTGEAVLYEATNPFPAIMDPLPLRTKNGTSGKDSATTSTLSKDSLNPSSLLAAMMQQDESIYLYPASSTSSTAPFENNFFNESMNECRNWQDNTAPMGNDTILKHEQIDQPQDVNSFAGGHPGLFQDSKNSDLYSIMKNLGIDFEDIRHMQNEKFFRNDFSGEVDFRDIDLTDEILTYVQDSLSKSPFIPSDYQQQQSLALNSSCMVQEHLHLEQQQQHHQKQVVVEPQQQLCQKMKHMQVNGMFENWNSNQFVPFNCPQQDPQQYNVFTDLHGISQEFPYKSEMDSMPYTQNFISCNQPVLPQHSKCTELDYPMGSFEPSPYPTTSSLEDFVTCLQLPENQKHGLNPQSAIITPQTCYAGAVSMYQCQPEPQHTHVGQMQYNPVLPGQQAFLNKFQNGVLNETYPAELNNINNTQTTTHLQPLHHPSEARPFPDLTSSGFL
Chain of Peroxisome proliferator-activated receptor delta (Homo sapiens) (Q03181 whole entry, looked up): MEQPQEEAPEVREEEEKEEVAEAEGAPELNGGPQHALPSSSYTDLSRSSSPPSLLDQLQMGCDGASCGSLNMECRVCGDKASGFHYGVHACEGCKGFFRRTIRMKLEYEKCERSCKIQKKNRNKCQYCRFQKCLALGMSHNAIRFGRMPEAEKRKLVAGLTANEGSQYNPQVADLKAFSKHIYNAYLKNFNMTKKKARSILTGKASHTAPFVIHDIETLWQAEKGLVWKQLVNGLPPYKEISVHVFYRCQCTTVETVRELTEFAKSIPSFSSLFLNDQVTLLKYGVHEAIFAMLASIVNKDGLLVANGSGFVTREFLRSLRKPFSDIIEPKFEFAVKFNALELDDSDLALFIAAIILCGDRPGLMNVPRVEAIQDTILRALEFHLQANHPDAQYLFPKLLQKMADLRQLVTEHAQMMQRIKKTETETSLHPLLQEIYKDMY
Chain of Bile acid receptor (Homo sapiens) (Q96RI1 whole entry, looked up): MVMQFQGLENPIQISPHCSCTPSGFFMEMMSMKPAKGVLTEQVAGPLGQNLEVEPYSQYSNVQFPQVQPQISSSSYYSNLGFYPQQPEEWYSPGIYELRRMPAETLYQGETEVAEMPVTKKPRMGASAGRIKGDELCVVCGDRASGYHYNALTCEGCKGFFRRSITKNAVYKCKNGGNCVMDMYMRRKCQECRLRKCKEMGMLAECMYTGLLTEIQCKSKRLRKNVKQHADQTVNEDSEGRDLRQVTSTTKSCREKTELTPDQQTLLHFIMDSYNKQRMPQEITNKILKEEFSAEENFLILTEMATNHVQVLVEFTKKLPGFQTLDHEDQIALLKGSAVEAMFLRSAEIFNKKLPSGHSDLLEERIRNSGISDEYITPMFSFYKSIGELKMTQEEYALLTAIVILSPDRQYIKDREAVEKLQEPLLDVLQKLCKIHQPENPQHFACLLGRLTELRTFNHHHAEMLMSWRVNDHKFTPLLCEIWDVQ
Chain of Peroxisome proliferator-activated receptor gamma (Homo sapiens) (P37231 whole entry, looked up): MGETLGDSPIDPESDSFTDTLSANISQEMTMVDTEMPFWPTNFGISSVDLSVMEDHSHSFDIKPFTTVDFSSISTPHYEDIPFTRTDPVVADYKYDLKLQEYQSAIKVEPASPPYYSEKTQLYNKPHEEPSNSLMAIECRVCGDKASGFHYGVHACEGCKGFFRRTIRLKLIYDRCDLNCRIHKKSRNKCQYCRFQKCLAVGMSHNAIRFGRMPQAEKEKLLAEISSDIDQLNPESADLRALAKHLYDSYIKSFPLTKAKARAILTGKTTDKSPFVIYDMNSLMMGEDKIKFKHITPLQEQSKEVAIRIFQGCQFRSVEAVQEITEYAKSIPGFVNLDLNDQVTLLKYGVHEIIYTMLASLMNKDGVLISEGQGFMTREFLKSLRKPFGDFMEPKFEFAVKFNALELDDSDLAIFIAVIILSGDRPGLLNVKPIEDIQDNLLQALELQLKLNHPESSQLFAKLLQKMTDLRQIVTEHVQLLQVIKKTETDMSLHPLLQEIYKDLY
Chain of Vitamin D3 receptor (Homo sapiens) (P11473 whole entry, looked up): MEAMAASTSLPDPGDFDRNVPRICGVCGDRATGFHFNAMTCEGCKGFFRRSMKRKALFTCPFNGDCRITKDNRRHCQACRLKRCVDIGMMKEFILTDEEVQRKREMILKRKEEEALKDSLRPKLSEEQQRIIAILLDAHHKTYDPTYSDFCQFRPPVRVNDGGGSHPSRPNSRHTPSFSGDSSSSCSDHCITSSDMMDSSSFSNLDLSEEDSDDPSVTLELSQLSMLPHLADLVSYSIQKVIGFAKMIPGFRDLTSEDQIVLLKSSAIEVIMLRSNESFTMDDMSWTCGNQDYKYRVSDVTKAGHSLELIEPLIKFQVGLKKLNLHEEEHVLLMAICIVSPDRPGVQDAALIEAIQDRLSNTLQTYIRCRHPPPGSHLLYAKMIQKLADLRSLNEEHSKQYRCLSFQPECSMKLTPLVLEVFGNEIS

| SMILES | Potency [1] | Potency [2] | outcome [3] | Potency [4] | outcome [5] | outcome [6] | outcome [7] | Potency [8] | outcome [9] | Potency [10] | outcome [11] | outcome [12] | outcome [13] | Potency [14] | outcome [15] | outcome [16] | outcome [17] | Potency [18] | outcome [19] |
| --- | --- | --- | --- | --- | --- | --- | --- | --- | --- | --- | --- | --- | --- | --- | --- | --- | --- | --- | --- |
| O=[N+]([O-])c1ccc(Oc2ccc([N+](=O)[O-])cc2)cc1 | inactive | inactive | inactive | inactive | inactive | inactive | inactive | inactive | inactive | inactive | inactive | inactive | inactive | inactive | inactive | inactive | inactive |  |  |
| NC(=O)c1ncn([C@@H]2O[C@H](CO)[C@@H](O)[C@H]2O)c1O | inactive | inactive | inactive |  | inactive | inactive |  | inactive | inactive | inactive | inactive |  | inactive | inactive |  |  | inactive | inactive | inactive |
| [O-][N+](=Nc1ccccc1)c1ccccc1 | 30.6 µM (active) | inactive | inactive | 6.86 µM (active) | inactive |  | inactive | inactive | inactive | inactive |  |  |  | inactive |  |  | inactive | inactive | inactive |
| c1ccc2cnncc2c1 | inactive | inactive | inactive | inactive | inactive |  | inactive | inactive | inactive | inactive |  |  |  | inactive | inactive |  | inactive | inactive | inactive |
| C=CCn1c(=O)n([C@@H]2O[C@H](CO)[C@@H](O)[C@H]2O)c2nc(N)[nH]c(=O)c21 | inactive | inactive | inactive | inactive | inactive | inactive |  | inactive |  | inactive |  | inactive | inactive |  |  |  |  | inactive | inactive |
| CCCCCOC(=O)Nc1nc(=O)n([C@@H]2O[C@H](C)[C@@H](O)[C@H]2O)cc1F | inactive | inactive | inactive |  | inactive | inactive | inactive | inactive | inactive | inactive |  |  |  | inactive | inactive | inactive | inactive | inactive | inactive |
| CCCCCCC(=O)OCC | inactive | inactive | inactive |  | inactive | inactive | inactive | inactive | inactive | inactive | inactive |  |  | inactive | inactive | inactive | inactive | inactive | inactive |
| CN(C)CCOC(c1ccc(Cl)cc1)c1ccccn1 (stereo not drawn) | inactive | inactive | inactive |  |  | inactive | inactive |  | inactive | inactive | inactive |  |  | inactive | inactive |  | inactive | inactive |  |
| C#CC(O)CCCCC (stereo not drawn) | inactive | inactive | inactive |  | inactive | inactive | inactive | inactive | inactive | inactive |  |  |  | inactive |  |  |  | inactive | inactive |
| Nc1[nH]c(=O)ncc1F | inactive | inactive | inactive | inactive | inactive |  | inactive | inactive |  | inactive | inactive | inactive | inactive |  | inactive | inactive | inactive | inactive | inactive |
| CN(C)C(=O)Nc1ccccc1 | inactive | inactive | inactive |  | inactive | inactive | inactive | inactive | inactive | inactive | inactive |  |  | inactive | inactive | inactive |  | inactive | inactive |
| CC/C=C\CCCCO | inactive | inactive | inactive |  | inactive | inactive | inactive | inactive |  | inactive |  |  |  | inactive | inactive | inactive | inactive | inactive | inactive |
| CC1=CCC2C(C1)C2(C)C (stereo not drawn) | inactive | inactive | inactive |  | inactive |  |  |  | inactive | inactive |  | inactive | inactive | inactive | inactive |  | inactive | inactive | inactive |
